Whole data set: some 25,000 sequences, median “ln(normalized median fluorescence intensity)” near 6.7, cut for the highest 2% near 10. The sample holds the highest values, similar sequences and a random draw of the others, so the mix is not that of the screen.
What follows are sequences tested on PfHDP1 homeodomain (GST-tagged) (assay: gcPBM binding intensity (ln(normalized median fluorescence intensity)); higher = stronger DNA binding).
Procedure, shortened: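 The highest Masliner-normalised natural-log median intensity across replicate spots of either probe orientation is reported as binding intensity. GST-tagged P. falciparum DNA-binding domains expressed in E. coli were applied for 1 h to an Agilent 4 × 180k array of primer-extended double-stranded 36-bp intergenic genomic probes plus negative controls, and bound protein was detected with Alexa488 anti-GST antibody and scanned at 488 nm.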

Sequence	gcPBM binding intensity (ln)
TTCTTTTCAGAAGGAAAGAATTATAACATATCATAA [XGTACX_negctrl_site548]	6.13
ATTTTAAATATTTGTGGTACCCCTTTTTTGTAACAA [XGTACX_site5590]	6.71
ACACATATGCATATATGTACATAATATATTAAACTT [XGTACX_site5975]	6.76
TTGTGTTATCCTTTTTTAGATCAACTATTTTTATTC [CACACA_negctrl_site145]	6.32
TCTTTTTTAATATAATATATTTTTATTAAGTAAATC [TGCATGCA_negctrl_site408]	6.2
AATGTATTAAAATTACGTACATATGCACATTTTATA [XGTACX_site5046]	8.53
AAAAGATATATTATATGTACTAATTATATGATAAAT [XGTACX_site4192]	6.32
AACAAATAAAAAAAAATAAAAATAAAAATAAAAAAA [XGTACX_negctrl_site451]	6.36
ATAAAAATCAAAAAAAATACATAATAGTAATAATAA [GTGCAC_negctrl_site481]	6.42
ATAACCTAATAATACACACACATGAATATATATAAT [CACACA_site4689]	7.17
ATATTCTAAATAAAGGGTACACAAAAATAATTAAAG [XGTACX_site5529]	6.9
GGATGCACACAAAAGGGTACATAAGAAAAAAACAGG [XGTACX_site8570]	9.42
GATGATTCAATTTATGCACACTAAAAATTAATTATA [CACACA_site4308]	10.1
AAAATATAATATATTGCACACAAAAAGTGAATTATT [CACACA_site8489]	10.6
AAAAAAAAAAAATGCACACATATATTTCCATATACA [CACACA_site1471]	9.96
ATTTTGTGCGCACACACATGCAAAAAGAAATATGAT [TGCATGCA_site261]	10.5
AATATAATAATATTTTGTACATATCCTATGTATGAG [XGTACX_site8601]	6.5
AATATAATATAATGCACACATAAAAAAAAAAAAAAA [CACACA_site304]	10.9
TGTTATTACTTTATATCATCTTAAAATAAGCATATT [CACACA_negctrl_site1501]	6.26
AAAAAAATTAATGTGTGTACTTAGATATAATGTTTA [XGTACX_site8862]	6.43
TATTTTATATAAAGGTGTACTTATACAAAAATATAT [XGTACX_site7435]	6.52
ATGTAGAAGTAATGCACACATATGTATATATATATA [CACACA_site2494]	10.5
TTTTTACGTAAACAAAATAATTATATAATATTATTT [CACACA_negctrl_site1769]	6.34
ATAAAAATATTGTCTAGTACATATTTATAATAAAAA [XGTACX_site7523]	6.54

Source: the supplement of paper PMC11417369
